Test results published in PubChem BioAssay (EPA / NIEHS).
Inconclusive results are not listed. Calls of active or inactive are those of the source. The calls were made as follows, unless noted: active = hit-call score of the fitted dose curve at least 0.9, where 1 is the maximum; inactive = score below 0.9.

Legend:
[1] = APR_HepG2_CellCycleArrest_1hr: Apredica 1-hour HepG2 Assay for Cell Cycle Arrest (AID 2282666); conditions: high-content imaging, actives raise or lower the signal
Summary of the method: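 HepG2 cells exposed for 1 h to 0.39–200 uM compound (0.5% DMSO). Fixed, Hoechst-stained nuclei imaged by ArrayScan; DNA content quantified by Cell Cycle analysis; bidirectional fit against DMSO.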

[2] = ACEA_ER_80hr: ACEA Biosciences xCELLigence Real-Time Cell Analysis on Estrogen Receptor Agonism for Proliferation (AID 2282667; active = hit-call score of the fitted dose curve at least 0.9, where 1 is the maximum); conditions: T47D proliferation, impedance (xCELLigence), 80 h
Summary of the method: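 Estrogen-driven proliferation is captured as electrode impedance in T47D cells 80 h after compound addition. Test articles ran at 8 concentrations, 1:4 dilutions from 100 uM final, in two replicate plates.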

[3] = APR_HepG2_CellLoss_1hr: Apredica 1-hour HepG2 Assay for Cell Loss (AID 2282668); conditions: high-content imaging;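 also: curves fitted both ways against DMSO so gain or loss of cells counts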
Summary of the method: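 HepG2 cells were treated for 1 h with compound at 0.39–200 uM, in duplicate, in 0.5% DMSO. After formaldehyde fixation, Hoechst 33342-stained nuclei were imaged on an ArrayScan to count cells. Data were fitted bidirectionally versus DMSO.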

[4] = APR_HepG2_MicrotubuleCSK_1hr: Apredica 1-hour HepG2 Assay for Microtubule CSK Stabilty (AID 2282669); conditions: HepG2 microtubule cytoskeleton imaging, actives raise or lower the signal
Summary of the method: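 HepG2 cells exposed 1 h to 0.39–200 uM compound (0.5% DMSO, duplicates), then formaldehyde-fixed, permeabilized and immunostained for alpha-tubulin with Hoechst nuclei. Imaged by ArrayScan high-content analysis; bidirectional fit versus DMSO.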

[5] = APR_HepG2_NuclearSize_1hr: Apredica 1-hour HepG2 Assay for Nuclear Size (AID 2282670); conditions: high-content imaging, actives raise or lower the signal
Summary of the method: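 HepG2 cells dosed 1 hr with 0.39–200 uM compound (0.5% DMSO), formaldehyde-fixed, Hoechst 33342-stained and imaged at 20x; nuclear diameter from nuclear stain, fitted bidirectionally against DMSO.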

[6] = APR_HepG2_p53Act_1hr: Apredica 1-hour HepG2 Assay for p53 Activation (AID 2282671); conditions: high-content imaging, actives raise or lower the signal
Summary of the method: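 HepG2 cells treated 1 h with compound at 0.39–200 uM (10 concentrations, duplicate) in 0.5% DMSO. Formaldehyde-fixed, permeabilised cells immunostained for p53 with Hoechst 33342; high-content imaging, bidirectional fit versus DMSO.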

[7] = APR_HepG2_MitoticArrest_1hr: Apredica 1-hour HepG2 Assay for Mitotic Arrest (AID 2282672); conditions: high-content imaging, actives raise or lower the signal
Summary of the method: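 HepG2 cells exposed 1 hr to compounds at 0.39–200 uM (0.5% v/v DMSO final), then fixed in 3.7% formaldehyde and immunostained for phospho-histone H3 with Hoechst 33342. Mitotic arrest scored by automated fluorescence imaging, fitted bidirectionally versus DMSO.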

[8] = APR_HepG2_P-H2AX_1hr: Apredica 1-hour HepG2 Assay for H2AX Phosphorylation (AID 2282673); conditions: high-content imaging, actives raise or lower the signal
Summary of the method: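 HepG2 dosed 1 hr at 0.39-200 uM (0.5% DMSO final), duplicate. Fixed in 3.7% formaldehyde, Triton permeabilized, immunostained for phospho-histone H2A.x (1:200) with Hoechst 33342; ArrayScan 20x imaging, bidirectional fit vs DMSO.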

[9] = APR_HepG2_MitoMass_1hr: Apredica 1-hour HepG2 Assay for Mitochondrial Mass (AID 2282674); conditions: high-content imaging, actives raise or lower the signal
Summary of the method: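 HepG2 cells dosed 1 hr with 0.39-200 uM compound (0.5% DMSO), duplicate wells. Mitochondria stained with 250 nM MitoTracker Red CMXRos for 30 min before formaldehyde fixation, imaged at 20x by ArrayScan; bidirectional fit versus DMSO.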

[10] = APR_HepG2_MitoMembPot_1hr: Apredica 1-hour HepG2 Assay for Mitochondrial Membrane Potential (AID 2282675); conditions: imaging, actives raise or lower the signal
Summary of the method: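 HepG2 cells dosed 1 hour with 0.39–200 uM compound in duplicate, 0.5% DMSO final. MitoTracker Red CMXRos (250 nM, 30 min) loaded before formaldehyde fixation; fluorescence quantified by high-content imaging, bidirectional fitting versus DMSO.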

Measured: AC50

CC1(C)C(C=C(Cl)Cl)C1C(=O)OCc1cccc(Oc2ccccc2)c1 (configuration not stated)
not listed: [10]
inactive: all other assays above

COC(=O)c1ccc(CNS(C)(=O)=O)cc1S(=O)(=O)NC(=O)Nc1nc(OC)cc(OC)n1
inactive: [3] | [6] | [7] | [8] | [9]

CCC(C)OC(=O)N1CCCCC1CCO (configuration not stated)
inactive: [3] | [6] | [7] | [8] | [9]

c1ccc(Nc2ccccc2)cc1
inactive: [3] | [5] | [6] | [7] | [8] | [9]

CCC(O)=C1C(=O)CC(C(=O)O)CC1=O (configuration not stated)
inactive: [3] | [6] | [7] | [8] | [9]

c1ccc2[nH]c(-c3cscn3)nc2c1
inactive: [3] | [7] | [8] | [9]

CCCCOC(=O)C(C)Oc1ccc(Oc2ccc(C(F)(F)F)cn2)cc1 (configuration not stated)
active: [2] 0.0178 µM
inactive: [3] | [6] | [7] | [8] | [9]

S=C(S)NCCNC(=S)S.[Mn+2].[S-]C([S-])=NCCN=C([S-])[S-].[Zn+2]
inactive: [3] | [5] | [7] | [8] | [9] | [10]

COC(=O)CSc1cc(N=c2sc(=O)n3n2CCCC3)c(F)cc1Cl
inactive: [3] | [6] | [7] | [8] | [9]

S=C([S-])NCCNC(=S)[S-].[Mn+2]
inactive: [3] | [7] | [8] | [9]

COc1nc(C)nc(NC(=O)NS(=O)(=O)c2ccccc2OCCCl)n1
inactive: [3] | [6] | [7] | [8] | [9]

O=C(O)C1(C(=O)Nc2ccc(Cl)cc2Cl)CC1
inactive: [3] | [6] | [7] | [8] | [9]

CCOC(=O)COc1cc(-n2ncc(C(F)(F)F)c(C)c2=O)c(F)cc1Cl
inactive: [3] | [6] | [7] | [8] | [9]

Oc1ccc(C(c2ccc(O)cc2)C(Cl)(Cl)Cl)cc1
active: [10] 87 µM
inactive: [3] | [6] | [7] | [8] | [9]

CCOC(=O)[C@H](C)Oc1ccc(Oc2nc3ccc(Cl)cc3o2)cc1
inactive: [3] | [6] | [7] | [8] | [9]

COc1c(Cl)ccc(Cl)c1C(=O)O
inactive: [2] | [3] | [7] | [8] | [9]

CCCCC(CC)COC(=O)c1ccccc1C(=O)O (configuration not stated)
inactive: [3] | [4] | [6] | [7] | [8] | [9]

CN(C)C(=O)Nc1ccc(Cl)c(Cl)c1
inactive: [3] | [6] | [7] | [8] | [9]

CC(C)(C)[C@@H](O)[C@@H](Cc1ccc(Cl)cc1)n1cncn1
inactive: [3] | [4] | [6] | [7] | [8] | [9]

CCCOC(=O)NCCCN(C)C
inactive: [3] | [6] | [7] | [8] | [9] | [10]

CCOC(=O)C(C)Oc1ccc(Oc2nc3ccc(Cl)cc3o2)cc1 (configuration not stated)
not listed: [1] | [2] | [4]
inactive: all other assays above

OB(O)O
inactive: [2] | [3] | [6] | [7] | [8] | [9]

CSC(=O)c1cccc2nnsc12
inactive: [3] | [5] | [6] | [7] | [8] | [9]

CCCCOCCOCCOCc1cc2c(cc1CCC)OCO2
inactive: [3] | [7] | [8] | [9] | [10]

COC(=O)c1c(Cl)nn(C)c1S(=O)(=O)NC(=O)Nc1nc(OC)cc(OC)n1
inactive: [3] | [6] | [7] | [8] | [9] | [10]

COC(=O)c1ccccc1S(=O)(=O)NC(=O)Nc1nc(OC(F)F)cc(OC(F)F)n1
inactive: [3] | [6] | [7] | [8] | [9]

COC(=O)c1cccc(C)c1S(=O)(=O)NC(=O)Nc1nc(OCC(F)(F)F)nc(N(C)C)n1
inactive: [3] | [6] | [7] | [8] | [9]

CC(C)(c1ccc(O)cc1)c1ccc(O)cc1
inactive: [3] | [5] | [6] | [7] | [8] | [9]

CCCCC(CC)CN1C(=O)C2C3C=CC(C3)C2C1=O (configuration not stated)
inactive: [2] | [3] | [6] | [7] | [8] | [9]

C#CCOC(=O)[C@@H](C)Oc1ccc(Oc2ncc(Cl)cc2F)cc1
inactive: [2] | [3] | [6] | [7] | [8] | [9]

CCCCCOC(=O)COc1cc(N2C(=O)C3=C(CCCC3)C2=O)c(F)cc1Cl
inactive: [3] | [7] | [8] | [9] | [10]

CCNc1nc(N)nc(Cl)n1
inactive: [3] | [6] | [7] | [8] | [9]
